# How the values were obtained:
# Type in all cases: functional
# [1] = biological target: Solute carrier family 2, facilitated glucose transporter member 1 (Homo sapiens) (UniProt P11166); assay: ST_JUDE_LEISH: Cytotoxicity at 2uM final concentration against transgenic Leishmania Mexicana promastigotes LmGLUT1 that are glucose transport deficient and complemented with the human glucose transporter GLUT1. Activity is measured by DNA content using SYBR green in vitro
# [2] = biological target: Hexose transporter 1 (Plasmodium falciparum) (UniProt O97467); assay: ST_JUDE_LEISH: Cytotoxicity at 2uM final concentration against transgenic Leishmania Mexicana promastigotes LmPfHT that are glucose transport deficient and complemented with the Plasmodium falciparum hexose transporter. Activity is measured by DNA content using SYBR green in vitro
# [3] = biological target: Glucose transporter (Leishmania mexicana) (UniProt O61059); assay: ST_JUDE_LEISH: Cytotoxicity at 2uM final concentration against transgenic Leishmania Mexicana promastigotes LmGT2 that are glucose transport deficient and complemented with the L. Mexicana glucose transporter 2. Activity is measured by DNA content using SYBR green in vitro
# Chain of Solute carrier family 2, facilitated glucose transporter member 1 (Homo sapiens) (P11166 whole entry): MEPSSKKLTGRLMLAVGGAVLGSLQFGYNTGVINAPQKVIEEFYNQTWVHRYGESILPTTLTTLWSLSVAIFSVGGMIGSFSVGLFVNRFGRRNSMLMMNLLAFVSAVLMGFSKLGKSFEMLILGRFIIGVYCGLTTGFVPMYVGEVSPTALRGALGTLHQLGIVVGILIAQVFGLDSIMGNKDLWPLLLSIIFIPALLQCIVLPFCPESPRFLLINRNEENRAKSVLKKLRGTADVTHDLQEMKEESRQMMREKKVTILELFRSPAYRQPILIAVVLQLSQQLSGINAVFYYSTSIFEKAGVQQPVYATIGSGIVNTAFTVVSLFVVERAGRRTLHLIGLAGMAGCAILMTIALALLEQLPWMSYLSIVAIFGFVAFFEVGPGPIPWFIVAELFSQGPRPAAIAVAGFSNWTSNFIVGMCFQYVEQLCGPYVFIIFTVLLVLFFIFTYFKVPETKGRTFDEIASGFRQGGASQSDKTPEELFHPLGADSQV
Structure (SMILES),inhibition [1] [%],inhibition [2] [%],inhibition [3] [%]
Cc1cccc(CCCNC(=O)CN(c2cccc(C(F)(F)F)c2)S(=O)(=O)c2ccc(C(F)(F)F)cc2)c1,5.38,4.48,4.63
Nc1ncc(-c2ccccc2)cc1-c1nc2cc(Cl)c(F)cc2[nH]1,7.29,8.28,3.16
CCCCCCn1c(Sc2ccc(C#N)c([N+](=O)[O-])c2)nnc1-c1ccc(Cl)cc1,5.74,7.85,2.57
COc1ccc(C2C(C(=O)Nc3ccccc3)=C(C)Nc3c(C(=O)Nc4ccccc4)cnn32)cc1 (centres undefined),2.83,0.21,0.09
CC1(C)NC(N)=NC(=N)N1OCCSc1ccccc1,2.9,3.7,3.37
CCCCc1cc(NCc2ccncc2)nc(Nc2ccc(OC)cc2)n1,12.9,5.76,3.3
N#Cc1ccc(-c2ccc(OCC(O)CN3CCCN(Cc4cccc(O)c4Cl)CC3)cc2)cc1 (centres undefined),4.04,0.72,1.67
Cc1ccc(C(NC(=O)C2CCCCC2)c2ccc3cccnc3c2O)cc1 (centres undefined),0.75,1.7,0.54
CCCc1cc(OC)c(CC2c3cc(O)c(Cl)cc3CCN2C)cc1OC (centres undefined),9.73,7.17,14.9
CCCC(C)C(=O)N1CCOC(COCc2cccc(C(F)(F)F)c2)(c2ccc(Cl)cc2)C1 (centres undefined),-0.83,0.15,-1.52
COc1cc(-c2nc(-c3ccc([N+](=O)[O-])cc3)c(-c3ccccc3)[nH]2)cc(OC)c1O,3.48,5.84,5.26
CN(CCN)Cc1cccc(-c2ccc(-c3nc4cc(C(F)(F)F)ccc4[nH]3)s2)c1,10.8,11.3,8.17
O=c1cc(NCCCNCc2ccc(Cl)c(Cl)c2)[nH]c2ccc(Cl)cc12,0.59,0.59,-9.23
Cc1cc(C)c(NC(=O)N[C@H]2CCN(CCCCCNC(=O)/C=C/c3ccc(Cl)c(Cl)c3)C2)c(C)c1,-0.8,-0.95,1.3
CN1CCN(CCCN(Cc2cccc(-c3ccc(CNC4CCCC4)cc3)c2)C(=O)/C=C/c2ccccc2)CC1,6.1,7.29,4.93
COc1ccc2nccc([C@@H](O)CN3CCC(NCC(O)Cc4ccccc4)CC3)c2c1 (some centres undefined),-0.38,-3.2,1.51
O=C(/C=C/c1ccc(Cl)c(Cl)c1)NCCCCCN1CCC(NC(=O)c2ccc(F)cc2)CC1,6.17,3.16,5.01
Cc1nc2ccccc2n1C1CC2CCC(C1)N2CCC1(c2ccccc2)CCN(C(=O)Nc2ccc(C(F)(F)F)cc2)CC1 (centres undefined),4.65,4.07,1.78
CCCCN1CC[C@@H](CCC(O)c2ccnc3ccc(OCCC(C)C)cc23)[C@@H](CC)C1 (some centres undefined),1.18,4.04,3.24
Cc1ccccc1C1CCN(C2CCC(NC(=O)/C=C/c3ccc(F)c(F)c3)CC2)CC1 (centres undefined),-1.77,-1.74,-1.27
CN1CCN(c2ccnc3ccc(NC(=O)Nc4ccccc4Br)cc23)CC1,-3.53,-0.8,0.11
N=c1n(CCN2CCCCC2)c2ccccc2n1CC(O)c1ccc(Cl)c(Cl)c1 (centres undefined),1.22,-0.46,1.58
COc1ccccc1N1CCN(CCCCNC(=O)c2ccc(NC(=O)c3cc(Cl)cc(Cl)c3)cc2)CC1,2.07,3.24,2.92

Structure (SMILES),inhibition [1] [%],inhibition [2] [%],inhibition [3] [%]
Cc1cccc2nc(-c3ccc(-c4ccc(NC(=O)Nc5ccsc5)cc4)s3)[nH]c12,5.12,5.23,4.39
COc1ccc2nccc(N3CCC(O)(CCNCc4ccc5c(n4)NC(=O)CO5)CC3)c2n1,2.27,3.33,2.81
Cc1cccc2nc(-c3ccc(-c4cccc(CNCCCNS(C)(=O)=O)c4)cc3)[nH]c12,0.32,0.24,-0.36
Oc1ccc(CCNCCCCCCNCCc2ccc(Cl)c3ccccc23)cc1O,-0.26,-2.07,-2.9
CC(C)(CN)c1nc(-c2ccc(Cl)c(O)c2)c(-c2ccncc2)[nH]1,-2.49,0.02,1.18
CN(C)C(=O)c1cccc(COc2ccc(N3C(N)=NC(N)=NC3(C)C)cc2Cl)c1,1.73,1.77,-0.58
Cn1c(Nc2cc(C(C)(C)C)on2)nc2cc(Nc3ccnc(Nc4cccc(S(=O)(=O)N5CCOCC5)c4)n3)ccc21,5.63,2.67,-0.88
Cc1cc(=O)oc2c1ccc1oc(C(O)c3ccc(Cl)cc3)c(C)c12 (centres undefined),-0.12,0.59,-1.6
CCOc1cc(C)ccc1C1CCN(CCCCNC(=O)c2coc(-c3ccc(Cl)cc3)c2)CC1,0.96,3.18,2.06
CCN(CC)CCOC(=O)c1ccc(NC(=O)c2cc(-c3ccc(C)cc3)nc3ccccc23)cc1,1.71,0.95,1.21
CS(=O)(=O)c1ccc(CCNCc2ccc(-c3cccc(-c4nc5ccccc5[nH]4)c3)cc2)cc1,1.41,0.65,-0.73
Cc1cc(C)c(NC(=O)NC2CCN(CCCCCNC(=O)/C=C/c3ccc(Cl)c(Cl)c3)C2)c(C)c1 (centres undefined),2.03,2.36,2.29
CC1(C)NC(N)=NC(=N)N1OCCCc1cccc(C(F)(F)F)c1,-0.43,-0.35,1.25
c1cc(C2=NC3CCCCC3N2)ccc1OCCCOc1ccc(C2=NC3CCCCC3N2)cc1 (centres undefined),7.04,6.74,1.12
Cc1cc(-c2cccc3c(C(=O)N4CCc5cc6nccc(N7CCN8CCC[C@H]8C7)c6cc54)cccc23)cc(C)n1,1.99,-1.7,2.83
CC(C)NCc1ccc(-c2cccc(NC(=O)c3ccc(F)cc3)c2)cc1,6.57,9.15,6.89
COc1cccc(CNC(=O)c2cccc(-c3ccc(CN4CCC(N5CCCC5)CC4)cc3)n2)c1,7.47,5.46,8.7
Cc1cc(C(=O)Nc2ccc3c(c2)CCN3C2CCN(Cc3cc(F)cc(F)c3F)C2)no1 (centres undefined),-0.31,1.36,5.53
COc1cccc(CN2CCC(N3CCc4cc(NC(=O)c5cc(C)on5)ccc43)C2)c1OC (centres undefined),1.63,5.08,4.28
COc1cc(Cc2cnc(N)nc2N)cc(OCCCN2C(=O)c3ccccc3C2=O)c1OC,4.68,5.99,6.69
COc1ccc2nccc(N(C)CC3(O)CCN(CC(O)c4ccc5c(c4)NC(=O)CS5)CC3)c2n1 (centres undefined),-0.29,-0.78,-0.26
CCCCCCCN1CC[C@@H](CCCc2ccnc3ccc(OCCC4CCNCC4)cc23)[C@@H](CC)C1,7.73,7.46,6.53
CCCCSc1nc2c(c(=O)n1Cc1ccco1)C1(CCCCC1)Cc1ccccc1-2,0.71,1.36,1.89

Structure (SMILES),inhibition [1] [%],inhibition [2] [%],inhibition [3] [%]
COC(=O)c1ccc(CN2CCC(N(Cc3cccc(Oc4ccccc4)c3)S(=O)(=O)c3ccc(NC(C)=O)cc3)CC2)cc1,0.23,0.78,0.32
CCOc1cc(C(=O)NC2CC(C)(C)NC(C)(C)C2)ccc1-c1nc2cc(Cl)ccc2[nH]1,1.25,1.71,1.1
CCC(C)(C)n1c(C)cc2c3c(N)nc(N)nc3ccc21,71.7,77.2,63.6
C=C[C@H]1CN(CCCCCCC)CC[C@H]1CC(=O)Nc1cnnc2ccc(OC)cc12,1.79,0.25,4.78
Oc1c(Cl)cc(Nc2nccc(Nc3ccc(Oc4ccccc4)cc3)n2)cc1Cl,4.19,4.44,1.16
Cc1cccc2nc(-c3cccc(-c4ccc(NC(=O)C(C)CN(C)C)cc4)c3)[nH]c12 (centres undefined),-2.74,0.04,-1.14
FC(F)(F)c1ccc2[nH]c(-c3cccc(-c4ccc(CNCCN5CCNCC5)cc4)c3)nc2c1,2.75,2.47,1.97
Cc1ccc(-c2ccc3c(c2)C=C(C(=O)NC2CCN(CCNC(=O)c4cccc(C(F)(F)F)c4)CC2)CCC3)cc1,5.7,7.43,7.77
CS(=O)(=O)c1ccc(CNCc2ccc(-c3cccc(-c4nc5cc(F)ccc5[nH]4)c3)cc2)cc1,3.3,1.83,2.88
CCc1cn2c3c(cc(C(=O)N[C@@H](Cc4ccccc4)[C@H](O)CNCc4cccc(C)c4)cc13)N(C)S(=O)(=O)CC2,1.35,0.76,2.29
CCn1cc2c3c(cc(C(=O)N[C@@H](Cc4ccccc4)[C@H](O)CNC4CCOCC4)cc31)N(C)S(=O)(=O)CC2,0.41,0.29,4.85
COCCN1CCC(C(=O)NCC(C)(C)c2nc(-c3ccc(Br)c(O)c3)c(-c3ccncc3)[nH]2)CC1,7.2,8.02,7.22
Cc1cc(-c2cccc3c(NC(=O)N4CCc5cc6nccc(N7CCN8CCC[C@H]8C7)c6cc54)cccc23)cc(C)n1,4.48,2.56,1.59
COc1ccc2nccc([C@@H](O)CN3CCC(c4cc(-c5ccc(Cl)cc5)[nH]n4)CC3)c2n1,64.9,78.2,81.2
CN(C)c1nc(NCc2ccccc2)nc(N/N=C/c2cc([N+](=O)[O-])ccc2O)n1,-1.92,-1.79,-1.5
COc1ccccc1C1CCN(C2CCC(NC(=O)/C=C/c3ccc(C(F)(F)F)cc3F)CC2)CC1 (centres undefined),0.47,1.54,-0.44
CS(=O)(=O)Nc1ccc(-c2ccc3ccnc(N)c3c2)cc1,7.57,7.12,6.67
COc1cc(NC(=O)Nc2ccc([N+](=O)[O-])cc2OC)c(OC)cc1Cl,16.6,9.29,5
CCN(CC)CCN(Cc1ccc(-c2ccc(C(F)(F)F)cc2)cc1)C(=O)Cn1cc(CCCCc2cccc(F)c2F)c(=O)c2ccccc21,7.95,6.93,10.4
c1ccc(CCNCc2ccc(-c3cccc(-c4nc5ccccc5[nH]4)c3)cc2)nc1,3.95,3.7,3.79
Cc1cccc2nc(-c3ccc(-c4ccc(CN5CCN(c6cnccn6)CC5)cc4)s3)[nH]c12,11.9,9.41,9.78
CCN(CC)CCN(Cc1ccc(-c2ccc(C(F)(F)F)cc2)cc1)C(=O)Cn1c(/C=C/c2ccco2)nc(=O)c2ccccc21,-0.7,-0.97,-1.26

# Source: ChEMBL document CHEMBL3433997, “St. Jude Leishmania screening dataset” (2016)
